The supplement of paper PMC10681739

What follows are sequences tested against T1, ETS1 (UniProt P14921) (assay: ETS1 binding intensity (PBM fluorescence) in presence of RUNX1, normalised to ETS1-only experiment (arbitrary fluorescence units); higher = stronger binding). Settings: ETS1 concentration 1 nM; RUNX1 concentration 25 nM.
T1 sequence: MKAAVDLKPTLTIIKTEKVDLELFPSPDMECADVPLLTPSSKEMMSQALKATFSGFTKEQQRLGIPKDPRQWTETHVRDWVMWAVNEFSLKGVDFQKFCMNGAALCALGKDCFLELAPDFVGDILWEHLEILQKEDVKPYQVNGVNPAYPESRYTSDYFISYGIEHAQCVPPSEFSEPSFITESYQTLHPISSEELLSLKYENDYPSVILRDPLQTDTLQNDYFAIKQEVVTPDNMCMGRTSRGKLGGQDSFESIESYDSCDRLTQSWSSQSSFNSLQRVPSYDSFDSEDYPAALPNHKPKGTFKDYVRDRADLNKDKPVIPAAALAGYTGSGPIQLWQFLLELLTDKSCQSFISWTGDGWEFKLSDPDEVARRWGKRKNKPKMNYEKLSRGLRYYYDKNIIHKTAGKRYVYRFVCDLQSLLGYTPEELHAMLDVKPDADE

| Sequence | ETS1 binding intensity |
| --- | --- |
| CCCTGGACGGGAAGCGGCGGCCAGATCCGCAAGCCC | 747 |
| GCACCACCGGAAGTAGGGCTCAACCACCGCTCATTT | 13400 |
| CTTGCTTAACGCTTCCTGAGGGGTGGTTTGGGTTTT | 369 |
| GAGAACTTCCGGTGCGCTCCCCGGGACTGCGGTCCC | 4920 |
| GCTGCCACTTCCCTTGCTTATTTCATGTGGTTTGGA | 794 |
